Laboratory results: the supplement of paper PMC4466140

B1: unnamed (peptide)
chain: KDKSRPPRPPPKPLH

Target: AgAbp1
Assay: SPOT peptide array binding signal intensity (averaged, normalized) (arbitrary units (background-subtracted, floor 0; scale differs between SH3 domains)); higher = stronger binding of the SH3 domain to the peptide
Outline: (§1)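 Cellulose membranes carried synthetic 15-mer peptides with cysteines swapped for serines. These were incubated overnight at 4°C with 10 μg/ml of GST-fused SH3 domains from four yeast species in TBS-based blocking buffer. Binding signal, detected with anti-GST antibody and quantified in Genespotter, is the normalized, background-subtracted spot intensity averaged over replicates, in arbitrary units specific to each domain.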

Binder | SPOT peptide array binding signal intensity
B1 | 917

Target: AgBbc1
Assay: as above
Outline: as §1

Binder | SPOT peptide array binding signal intensity
B1 | 282

Target: AgBem1-D1
Assay: as above
Outline: as §1

Binder | SPOT peptide array binding signal intensity
B1 | 30

Target: AgBzz1-D1
Assay: as above
Outline: as §1

Binder | SPOT peptide array binding signal intensity
B1 | 257

Target: AgBzz1-D2
Assay: as above
Outline: as §1

Binder | SPOT peptide array binding signal intensity
B1 | 119

Target: AgCyk3
Assay: as above
Outline: as §1

Binder | SPOT peptide array binding signal intensity
B1 | ≤ 0

Target: AgFus1
Assay: as above
Outline: as §1

Binder | SPOT peptide array binding signal intensity
B1 | ≤ 0

Target: AgHof1
Assay: as above
Outline: as §1

Binder | SPOT peptide array binding signal intensity
B1 | 55.8

Target: AgHse1
Assay: as above
Outline: as §1

Binder | SPOT peptide array binding signal intensity
B1 | 27

Target: AgLsb1
Assay: as above
Outline: as §1

Binder | SPOT peptide array binding signal intensity
B1 | 7.5

Target: AgLsb4
Assay: as above
Outline: as §1

Binder | SPOT peptide array binding signal intensity
B1 | 11.5

Target: AgMyo5
Assay: as above
Outline: as §1

Binder | SPOT peptide array binding signal intensity
B1 | ≤ 0

Target: AgNbp2
Assay: as above
Outline: as §1

Binder | SPOT peptide array binding signal intensity
B1 | 138

Target: AgRvs167
Assay: as above
Outline: as §1

Binder | SPOT peptide array binding signal intensity
B1 | 1.33

Target: AgSho1
Assay: as above
Outline: as §1

Binder | SPOT peptide array binding signal intensity
B1 | 71.5

Target: AgSla1-D1-D2
Assay: as above
Outline: as §1

Binder | SPOT peptide array binding signal intensity
B1 | ≤ 0

Target: AgSla1-D3
Assay: as above
Outline: as §1

Binder | SPOT peptide array binding signal intensity
B1 | 7.5

Target: CaAbp1-D1
Assay: as above
Outline: as §1

Binder | SPOT peptide array binding signal intensity
B1 | 298

Target: CaAbp1-D2
Assay: as above
Outline: as §1

Binder | SPOT peptide array binding signal intensity
B1 | 780

Target: CaBbc1
Assay: as above
Outline: as §1

Binder | SPOT peptide array binding signal intensity
B1 | 240

Target: CaBem1-D1
Assay: as above
Outline: as §1

Binder | SPOT peptide array binding signal intensity
B1 | 382

Target: CaBzz1-D1
Assay: as above
Outline: as §1

Binder | SPOT peptide array binding signal intensity
B1 | 3930

Target: CaBzz1-D2
Assay: as above
Outline: as §1

Binder | SPOT peptide array binding signal intensity
B1 | 748

Target: CaCyk3
Assay: as above
Outline: as §1

Binder | SPOT peptide array binding signal intensity
B1 | 23.5

Target: CaFus1
Assay: as above
Outline: as §1

Binder | SPOT peptide array binding signal intensity
B1 | ≤ 0

Target: CaHof1
Assay: as above
Outline: as §1

Binder | SPOT peptide array binding signal intensity
B1 | ≤ 0

Target: CaHse1
Assay: as above
Outline: as §1

Binder | SPOT peptide array binding signal intensity
B1 | 67

Target: CaLsb1
Assay: as above
Outline: as §1

Binder | SPOT peptide array binding signal intensity
B1 | 0.5

Target: CaLsb4
Assay: as above
Outline: as §1

Binder | SPOT peptide array binding signal intensity
B1 | 158

Target: CaMyo5
Assay: as above
Outline: as §1

Binder | SPOT peptide array binding signal intensity
B1 | ≤ 0

Target: CaNbp2
Assay: as above
Outline: as §1

Binder | SPOT peptide array binding signal intensity
B1 | 88.5

Target: CaRvs167
Assay: as above
Outline: as §1

Binder | SPOT peptide array binding signal intensity
B1 | 8.67

Target: CaRvs167-3
Assay: as above
Outline: as §1

Binder | SPOT peptide array binding signal intensity
B1 | 0.5

Target: CaSho1
Assay: as above
Outline: as §1

Binder | SPOT peptide array binding signal intensity
B1 | ≤ 0

Target: CaSla1-D1-D2
Assay: as above
Outline: as §1

Binder | SPOT peptide array binding signal intensity
B1 | 602

Target: CaSla1-D3
Assay: as above
Outline: as §1

Binder | SPOT peptide array binding signal intensity
B1 | 21.5

Target: ScAbp1
Assay: as above
Outline: as §1

Binder | SPOT peptide array binding signal intensity
B1 | 670

Target: ScBbc1
Assay: as above
Outline: as §1

Binder | SPOT peptide array binding signal intensity
B1 | 8.5

Target: ScBem1-D1
Assay: as above
Outline: as §1

Binder | SPOT peptide array binding signal intensity
B1 | ≤ 0

Target: ScBzz1-D1
Assay: as above
Outline: as §1

Binder | SPOT peptide array binding signal intensity
B1 | 123

Target: ScBzz1-D2
Assay: as above
Outline: as §1

Binder | SPOT peptide array binding signal intensity
B1 | ≤ 0

Target: ScCyk3
Assay: as above
Outline: as §1

Binder | SPOT peptide array binding signal intensity
B1 | ≤ 0

Target: ScFus1
Assay: as above
Outline: as §1

Binder | SPOT peptide array binding signal intensity
B1 | ≤ 0

Target: ScHof1
Assay: as above
Outline: as §1

Binder | SPOT peptide array binding signal intensity
B1 | ≤ 0

Target: ScHse1
Assay: as above
Outline: as §1

Binder | SPOT peptide array binding signal intensity
B1 | 24

Target: ScLsb1
Assay: as above
Outline: as §1

Binder | SPOT peptide array binding signal intensity
B1 | 121

Target: ScLsb2
Assay: as above
Outline: as §1

Binder | SPOT peptide array binding signal intensity
B1 | 1

Target: ScLsb3
Assay: as above
Outline: as §1

Binder | SPOT peptide array binding signal intensity
B1 | 1930

Target: ScLsb4
Assay: as above
Outline: as §1

Binder | SPOT peptide array binding signal intensity
B1 | 15.5

Target: ScMyo3
Assay: as above
Outline: as §1

Binder | SPOT peptide array binding signal intensity
B1 | 29.5

Target: ScMyo5
Assay: as above
Outline: as §1

Binder | SPOT peptide array binding signal intensity
B1 | 49.5

Target: ScNbp2
Assay: as above
Outline: as §1

Binder | SPOT peptide array binding signal intensity
B1 | 305

Target: ScPex13
Assay: as above
Outline: as §1

Binder | SPOT peptide array binding signal intensity
B1 | 103

Target: ScRvs167
Assay: as above
Outline: as §1

Binder | SPOT peptide array binding signal intensity
B1 | 45

Target: ScSho1
Assay: as above
Outline: as §1

Binder | SPOT peptide array binding signal intensity
B1 | 171

Target: ScSla1-D1-D2
Assay: as above
Outline: as §1

Binder | SPOT peptide array binding signal intensity
B1 | 266

Target: ScSla1-D3
Assay: as above
Outline: as §1

Binder | SPOT peptide array binding signal intensity
B1 | 11.5

Target: SpAbp1-D1
Assay: as above
Outline: as §1

Binder | SPOT peptide array binding signal intensity
B1 | 528

Target: SpBbc1
Assay: as above
Outline: as §1

Binder | SPOT peptide array binding signal intensity
B1 | ≤ 0

Target: SpBzz1-D1
Assay: as above
Outline: as §1

Binder | SPOT peptide array binding signal intensity
B1 | 366

Target: SpBzz1-D2
Assay: as above
Outline: as §1

Binder | SPOT peptide array binding signal intensity
B1 | 16.8

Target: SpCyk3
Assay: as above
Outline: as §1

Binder | SPOT peptide array binding signal intensity
B1 | 1

Target: SpHof1
Assay: as above
Outline: as §1

Binder | SPOT peptide array binding signal intensity
B1 | ≤ 0

Target: SpHof1-2
Assay: as above
Outline: as §1

Binder | SPOT peptide array binding signal intensity
B1 | ≤ 0

Target: SpHof1-3
Assay: as above
Outline: as §1

Binder | SPOT peptide array binding signal intensity
B1 | 75.5

Target: SpHse1
Assay: as above
Outline: as §1

Binder | SPOT peptide array binding signal intensity
B1 | 21.5

Target: SpLsb1
Assay: as above
Outline: as §1

Binder | SPOT peptide array binding signal intensity
B1 | 484

Target: SpLsb4
Assay: as above
Outline: as §1

Binder | SPOT peptide array binding signal intensity
B1 | 670

Target: SpMyo1
Assay: as above
Outline: as §1

Binder | SPOT peptide array binding signal intensity
B1 | 277

Target: SpNbp2
Assay: as above
Outline: as §1

Binder | SPOT peptide array binding signal intensity
B1 | 13.5

Target: SpPex13
Assay: as above
Outline: as §1

Binder | SPOT peptide array binding signal intensity
B1 | ≤ 0

Target: SpRvs167
Assay: as above
Outline: as §1

Binder | SPOT peptide array binding signal intensity
B1 | 129

Target: SpSla1-D1-D2
Assay: as above
Outline: as §1

Binder | SPOT peptide array binding signal intensity
B1 | ≤ 0

Target: SpSla1-D3
Assay: as above
Outline: as §1

Binder | SPOT peptide array binding signal intensity
B1 | 3
